Values without a mark were called inactive.

This assay can be described thus: PSAC antagonists in infected red cells, primary screen, cell-based, P. falciparum Indochina, OD700, 18 h (AID 1157). To be noted: P. falciparum Indochina infected erythrocytes, osmotic lysis OD700, 18 h; higher = more signal, called active from +8 up or from −8 down.
Consider `COCCOC(=O)N1C(=O)[C@@]2(c3cc(C#CC4(O)CCCCCC4)ccc31)[C@H](C(=O)NC[C@H](O)c1ccccc1)[C@H]1C(=O)O[C@H](c3ccccc3)[C@H](c3ccccc3)N1[C@@H]2c1ccc(O)cc1`, for which the z-score is 1.05.

With `O=C1C2C=CC(C(O)c3ccc([N+](=O)[O-])cc3)N(Nc3ccccc3)C2C(=O)N1c1ccccc1` (configuration not stated), the z-score is 1.9.

Take `C=C(CCCC)C(=O)CC[C@H](OC(C)=O)c1ccccc1OCCO`: the z-score was -1.83.

Consider `C=C(COC)/C(=C/C[C@H](OC(=O)c1ccncc1)c1ccc(OCCO)cc1)c1cc(C(=O)OC)ccc1OC`, for which the z-score is -1.02.

`COC(=O)[C@@]1(Cc2ccc(OC)cc2)[C@@H]2[C@@H](CC(=O)[C@H]2CC(=O)C(=O)N2CCCC2)CN1C(=O)c1ccccc1`: the z-score is 0.986.

As to `CCOC(=O)C[C@H]1[C@H](OC(=O)c2ccc(-c3ccccc3)cc2)[C@@H](NC(=O)CC(C)C)c2cc(OCCCO)ccc2N1C(=O)Cc1ccc(OC)cc1`, the z-score was 0.261.

Regarding `C=CCN1C(=O)[C@]2(O[C@H](CCn3cc([C@H](O)c4ccccc4)nn3)[C@@H]([Si](C)(C)c3ccc(OC)cc3)[C@@H]2C)c2cc(N3C(=O)c4cccc5cccc3c45)ccc21`, the z-score was 0.889.

The record behind these values is PubChem BioAssay.
